Reference: PubChem BioAssay (NCI)
The panel holds about 79,000 compounds, 15% with a hit somewhere; the sample as a whole holds those more often. Cut-off read from the data, not from the text of the source: active = growth inhibition above about 70%; inactive = the rest.

How the values were obtained:
[1] = NCI Yeast Anticancer Drug Screen. Data for the rad50 strain (AID 155);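 note: 0% = growth of vehicle-only cultures of the same strain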; details: S. cerevisiae rad50 strain growth inhibition; at 50.0 µM; active compounds read high
How it was run: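 Growth of the mutant yeast was measured after compound exposure and referenced to vehicle-treated cultures.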

[2] = NCI Yeast Anticancer Drug Screen. Data for the mec2-1 strain (AID 157); details: S. cerevisiae mec2-1 strain, at 50.0 µM, active compounds read high
How it was run: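 Compounds were applied to mec2-1 yeast cells. Their growth was then compared with that of vehicle-treated cultures to give growth inhibition.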

[3] = NCI Yeast Anticancer Drug Screen. Data for the sgs1 mgt1 strain (AID 161);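 note: 0% = growth of cultures given vehicle only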; details: S. cerevisiae sgs1 mgt1 strain, at 50.0 µM, active compounds read high
How it was run: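 This yeast growth screen uses a strain with defined DNA-repair lesions; compound-treated growth is compared with vehicle-treated growth.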

[4] = NCI Yeast Anticancer Drug Screen. Data for the cln2 rad14 strain (AID 165);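 note: 0% = growth equal to vehicle treated cultures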; details: S. cerevisiae cln2 rad14 strain, at 50.0 µM, active compounds read high
How it was run: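 Strain: cln2 rad14 yeast, altered in cell cycle control and DNA damage repair. Read-out: growth inhibition vs vehicle.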

[5] = NCI Yeast Anticancer Drug Screen. Data for the bub3 strain (AID 167); details: S. cerevisiae bub3 mutant strain, at 50.0 µM, active compounds read high
How it was run: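 Whole-cell yeast assay. The mutant strain was incubated with compounds, and growth inhibition was determined by comparison with vehicle-treated cells.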

[6] = NCI Yeast Anticancer Drug Screen. Data for the mlh1 rad18 strain (AID 175); details: S. cerevisiae mlh1 rad18 strain growth inhibition; at 50.0 µM; active compounds read high
How it was run: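 A repair-deficient yeast strain is exposed to test compound, and growth is scored relative to vehicle-treated controls.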

Measured: growth inhibition

COc1cccc(/C=N/[N-]C(N)=O)c1[O-].[OH3+].[Pd+2]
inactive: [1] 7.65% | [2] 8.2% | [3] 15.9% | [4] 7.4% | [5] 18.9% | [6] 21.6%

CCCCc1cccc2c1OCO2
inactive: [1] -18.6% | [2] -0.6% | [3] -7.75% | [4] -9.75% | [5] -12.5% | [6] 36.8%

N#CCC(=O)N1CCCC1
inactive: [1] -23.1% | [2] -32.3% | [3] -3.8% | [4] -8.6% | [5] -14.3% | [6] -26.2%

FC(F)C(F)(F)N1c2ccccc2Sc2ccccc21
inactive: [1] 27.6% | [2] -6.2% | [3] 19.9% | [4] 6.9% | [5] 27.1% | [6] 60.1%

CCN(CC)Cc1ncccc1O
inactive: [1] 8.5% | [2] -15.8% | [3] -22.4% | [4] -2.25% | [5] -5.8% | [6] 16.1%

N#CCC(=O)N/N=C/c1ccccc1
inactive: [1] 8.3% | [2] -27.1% | [3] 0.55% | [4] 9.95% | [5] -5.85% | [6] 9.4%

CC(=O)[C@H]1CC[C@H]2[C@@H]3CC[C@@H]4CC(=O)CC[C@]4(C)[C@H]3[C@@H]3O[C@@H]3[C@]12C
inactive: [1] -13.2% | [2] 5.4% | [3] -11.1% | [4] -46% | [5] -1.1% | [6] 7.55%

CC(O)CSCC(C)O (stereo unspecified)
inactive: [1] 10.1% | [2] -4.2% | [3] -16.7% | [4] 12.4% | [5] -7.7% | [6] 3.05%

CCOC(=O)NC(=O)c1cn(CCCCCCCCCCC(=O)NCCCN2CCN(CCCNC(=O)CCCCCCCCCCn3cc(C(=O)NC(=O)OCC)c(=O)[nH]c3=O)CC2)c(=O)[nH]c1=O
inactive: [1] -19.2% | [2] 12.9% | [3] -23.8% | [4] -27.4% | [5] 2.25% | [6] -17.6%

O=C(O)C1CCC(=O)N1Cc1csc(-c2ccccc2)n1 (stereo unspecified)
inactive: [1] -23.8% | [2] -19.6% | [3] -1.45% | [4] -19.6% | [5] -7.15% | [6] 2.7%

O=C1/C(=C/c2ccccc2)SC(=S)N1C1OC(CO)C(O)C(O)C1O (stereo unspecified)
inactive: [1] 3.45% | [2] 11.8% | [3] -8.4% | [4] 8.95% | [5] -3.95% | [6] 6.9%

N#CC(C(=O)C(=O)Nc1cccc(C(F)(F)F)c1)c1cccc(Cl)c1 (stereo unspecified)
inactive: [1] 19.1% | [2] 11.4% | [3] 14.8% | [4] 12.2% | [5] 19.6% | [6] 28.9%

CC(=O)c1cc([N+](=O)[O-])c(O)cc1O
inactive: [1] 36.1% | [2] 2.25% | [3] 18.1% | [4] -16.8% | [5] 25.9% | [6] 41%

Cc1c(-c2ccccc2)c(=O)oc2cc(O)ccc12
inactive: [1] -12.4% | [2] 13% | [3] 9.3% | [4] -49.2% | [5] 17.5% | [6] 11.2%

Cc1ccc(Oc2cc(C)ccc2P(=O)(O)O)cc1
inactive: [1] 6.5% | [2] 1.4% | [3] 22.2% | [4] 26.1% | [5] -23.7% | [6] 23.1%

CC(C)CNC(=S)N/N=C/c1ccc(C(C)C)cc1
inactive: [1] -19.6% | [2] -13.4% | [3] -8.4% | [4] -46.2% | [5] -13.1% | [6] -28.1%

CSc1nc2c(c(O)c(C)c(=O)n2C2OC(COC(C)=O)C(OC(C)=O)C(OC(C)=O)C2OC(C)=O)c(=O)n1C (stereo unspecified)
inactive: [1] 10.1% | [2] -4.3% | [3] 62.8% | [4] 32.9% | [5] 34.7% | [6] 7.25%

CC12CC(=O)NN=C1c1ccccc1C2 (stereo unspecified)
inactive: [1] 4.35% | [2] -10.8% | [3] 18.1% | [4] 29.6% | [5] -6.8% | [6] -2.8%

O=C(NCc1ccccc1)/C(=C/c1ccc2c(c1)OCO2)NC(=O)c1ccccc1
inactive: [1] -42% | [2] -50.1% | [3] -28.5% | [4] -6.2% | [5] -15.2% | [6] -22.2%

CC1(Br)CC2=C(CC1(C)Br)C(=O)C(c1ccccc1)=C(c1ccccc1)C2=O (stereo unspecified)
inactive: [1] 9.25% | [2] 17.1% | [3] 39.2% | [4] 25% | [5] 12.3% | [6] 23.4%

CN(C)c1ccc(N=Cc2ccc(O)cc2)cc1
inactive: [1] 10.9% | [2] 0.55% | [3] -4.6% | [4] 2% | [5] 2.9% | [6] 7%
